In PubChem BioAssay (Tox21) one finds Potency and outcome data, which are given here for 26 compounds.

Inconclusive results are not listed. A structure can be active in one record and inactive in another. The source made the active and inactive calls. Unless noted, the call rests on the fitted dose curve.

Assay [1] can be described thus: qHTS assay to identify small molecule agonists of the vitamin D receptor (VDR) signaling pathway - cell viability counter screen (AID 743224; active means well fitted curve in the direction sought with a large enough effect in the repeat runs; an effect the other way counts as inactive or inconclusive; further: series mostly up to about 63 µM; nearly all actives have a fitted effect of over 50% in size). In a few lines: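 Luminescence from CellTiter-Glo, read after 30 min at room temperature, reports viability of VDR-bla cells treated with compounds for 16 h at 37C in the wells used for the beta-lactamase FRET read.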
(In general: Quantitative high-throughput screening tests each substance at several concentrations.)

Assay [2] in a line: qHTS assay to identify small molecule antagonists of the vitamin D receptor (VDR) signaling pathway - cell viability counter screen (AID 743225; active means well fitted curve in the direction sought with a large enough effect in the repeat runs; an effect the other way counts as inactive or inconclusive; further: nearly all actives have a fitted effect of over 50% in size). Put shortly: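 Parallel cytotoxicity test: VDR-UAS-bla HEK 293T, 3 nM (final) 1-alpha,25-dihydroxyvitamin D3 with test compound, 16 h, 37C. Endpoint is CellTiter-Glo luminescence in the same wells.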
The nature of assay [3]: qHTS assay to identify small molecule agonists of the NFkB signaling pathway - cell viability counter screen (AID 1159515). Further: series mostly up to about 61 µM; nearly all actives have a fitted effect of over 55% in size. Put shortly:
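Luminescence from CellTiter-Glo (30 min, room temperature) gives viability, measured in the same wells as the beta-lactamase reporter read. Cells were NFkB-bla ME-180, 2,000 per well, treated 5 hr with compounds.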

Assay [4] in a line: qHTS assay to identify small molecule agonists of the endoplasmic reticulum stress response signaling pathway (AID 1159516; active means well fitted activation curve with a large enough effect in the signal ratio in the repeat runs, not every such curve was filed as active; the % refers to the signal ratio). Put shortly: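 Read-out is beta-lactamase cleavage of a FRET substrate (405 nm excitation; 460 and 530 nm emissions) in ESRE-bla HeLa cells after a 5 hr compound exposure at 37 C. Substrate incubation ran 2 hr at room temperature.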
A short description of assay [5]: qHTS assay to identify small molecule agonists of the endoplasmic reticulum stress response signaling pathway - cell viability counter screen (AID 1159517).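 Further: HeLa cells carrying an ER stress response element beta-lactamase reporter; series mostly up to about 61 µM; nearly all actives have a fitted effect of over 50% in size.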 In a few lines:
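Counter-screen wells were identical to the reporter wells. Cells were plated at 1,500 per well and dosed for 5 hr, then read for luminescence 30 min after CellTiter-Glo addition.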

Assay [6] is described as follows: qHTS assay to identify small molecule antagonists of the retinoid-related orphan receptor gamma (ROR-gamma) signaling pathway - cell viability counter screen (AID 1159520; active means well fitted curve in the direction sought with a large enough effect in the repeat runs; an effect the other way counts as inactive or inconclusive; further: nearly all actives have a fitted effect of over 50% in size). Put shortly: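 Tet-on ROR gamma CHO cells were given compounds for 2 hr, then doxycycline hyclate at 1 uM final, and incubated 16 hr at 37 C. Viability was measured as ATP content by CellTiter-Glo luminescence.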

For assay [7], the target named is Nuclear receptor ROR-gamma (Homo sapiens) (UniProt P51449). The assay can be described thus: qHTS assay to identify small molecule antagonists of the retinoid-related orphan receptor gamma (ROR-gamma) signaling pathway (AID 1159521; active means well fitted curve in the direction sought with a large enough effect in the repeat runs; an effect the other way counts as inactive or inconclusive; further: nearly all actives have a fitted effect of over 50% in size; further: potency means the concentration at half of the fitted maximal effect). In a few lines:
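Decreased RORE-driven luciferase luminescence indicates antagonism. Tet-on RORγ CHO cells received compound, then 1 uM final doxycycline 2 h later; signal read after 16 h incubation.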

A short description of assay [8]: qHTS assay to identify small molecule agonists of the AP-1 signaling pathway - cell viability counter screen (AID 1159525). Further: nearly all actives have a fitted effect of over 55% in size. Further: potency means the concentration at half of the fitted maximal effect. In a few lines: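 AP-1-bla ME-180 cells in Opti-MEM with 0.5% dialyzed FBS, compound exposure 5 h at 37 C in 15-point titration. Viability read in the same wells as ATP content by CellTiter-Glo luminescence, normalised to tetra-n-octylammonium bromide and DMSO controls.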

The nature of assay [9]: qHTS assay to identify small molecule agonists of the AP-1 signaling pathway (AID 1159526).
The target of assay [10] is Retinoic acid receptor RXR-alpha (Homo sapiens) (UniProt P19793). The assay can be described thus: qHTS assay to identify small molecule agonists of the RXR signaling pathway (AID 1159527). Further: nearly all actives have a fitted effect of over 35% in size. In a few lines:
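16 hr incubation of compound-treated RXR-alpha-UAS-bla HEK 293T cells (2% charcoal-stripped FBS, 37 C) preceded a 2 hr room-temperature LiveBLAzer FRET substrate step and blue/green fluorescence measurement.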

Retinoic acid receptor RXR-alpha (Homo sapiens), sequence (P19793 whole entry, looked up): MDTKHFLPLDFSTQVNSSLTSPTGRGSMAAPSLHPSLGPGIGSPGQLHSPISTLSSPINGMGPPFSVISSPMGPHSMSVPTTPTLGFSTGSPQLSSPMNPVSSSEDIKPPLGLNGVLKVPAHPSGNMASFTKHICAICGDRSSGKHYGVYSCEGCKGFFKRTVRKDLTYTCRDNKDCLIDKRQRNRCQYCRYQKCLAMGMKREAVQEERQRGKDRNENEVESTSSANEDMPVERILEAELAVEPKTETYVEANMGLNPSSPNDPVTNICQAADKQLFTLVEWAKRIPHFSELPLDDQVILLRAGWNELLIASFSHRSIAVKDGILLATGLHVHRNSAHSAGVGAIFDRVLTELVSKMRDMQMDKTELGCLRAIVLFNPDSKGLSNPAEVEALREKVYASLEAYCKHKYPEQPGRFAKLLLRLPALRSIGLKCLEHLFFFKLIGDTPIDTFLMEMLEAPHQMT

For `CC1(C)C(=O)N(Cl)C(=O)N1Cl`, the Potency result in [1], in assay [2], in assay [3], in assay [4], in [5] and in assay [6] was “inactive” in each case. The Potency result in [7], in [8] and in [10] was “inactive” each time. Further, the compound was called inactive in assay [9].

With `CC1=CC(=O)CC(C)(C)C1`, the Potency result in assay [1], in assay [2], in assay [3], in [4], in assay [5] and in assay [6] was “inactive” throughout. Also, in assay [10], the Potency entry was “inactive”. Further, the Potency in assay [7] is 2.5 µM (active) and inactive; in assay [8], 25.3 µM (active) and inactive. Also, the outcome in assay [9] was inactive.

Turning to `CS(=O)(=O)c1ccc(Cl)cc1`, the Potency result in assay [1], in assay [2], in [3], in [4], in assay [5] and in assay [6] was “inactive” throughout. Moreover, the Potency result in [7], in assay [8] and in assay [10] was “inactive” in each case. Besides, the outcome in assay [9] was inactive.

`Cc1cc(C)cc(O)c1`: the Potency entry in [1], in assay [2], in assay [3], in assay [4], in [5] and in [6] was “inactive” throughout. For the same compound, the Potency result in assay [7], in assay [8] and in assay [10] was “inactive” in each case. Moreover, the compound was classed as inactive in assay [9].

Take `O=[N+]([O-])c1ccccc1C(F)(F)F`: the Potency result in [1], in [2], in assay [3], in assay [4], in assay [5] and in assay [6] was “inactive” in each case. The Potency entry in assay [7], in assay [8] and in [10] was “inactive” in each case. Also, the call in assay [9] was inactive.

For `CC(=O)OC[C@H]1O[C@@](COC(C)=O)(O[C@H]2O[C@H](COC(C)=O)[C@@H](OC(C)=O)[C@H](OC(C)=O)[C@H]2OC(C)=O)[C@@H](OC(C)=O)[C@@H]1OC(C)=O`, the Potency result in [1], in assay [2], in assay [3], in assay [4], in [5] and in assay [6] was “inactive” in each case. The Potency result in assay [7], in [8] and in assay [10] was “inactive” in each case. Also, the compound was called inactive in [9].

For the compound `O=C(c1ccccc1)c1ccc(O)c(O)c1O`, the Potency entry in [1], in [2], in [3], in assay [4], in assay [5] and in [6] was “inactive” in each case. Moreover, the Potency result in [7], in assay [8] and in assay [10] was “inactive” throughout. The compound was called inactive in assay [9].

For `CCCCCCCCO`, the Potency result in assay [1], in [2], in assay [3], in assay [4], in assay [5] and in assay [6] was “inactive” throughout. The Potency entry in assay [7], in [8] and in assay [10] was “inactive” each time. Further, the outcome in assay [9] was inactive.

On to `CCCCCCCC(=O)O`, for which the Potency result in assay [1], in assay [2], in assay [3], in assay [4], in assay [5] and in assay [6] was “inactive” each time. Besides, the Potency result in assay [7], in [8] and in assay [10] was “inactive” throughout. In assay [9], the result was inactive.

As to `CC(C)(CO)CO`, the Potency entry in assay [1], in [2], in [3], in [4], in assay [5] and in assay [6] was “inactive” each time. For the same compound, the Potency entry in assay [7], in assay [8] and in assay [10] was “inactive” each time. In addition, the compound was classed as inactive in [9].

`CC(O)CNCC(C)O` (stereo not drawn): the Potency entry in [1], in [2], in assay [3], in assay [4], in assay [5] and in [6] was “inactive” throughout. The Potency result in assay [7], in assay [8] and in assay [10] was “inactive” throughout. In addition, the call in assay [9] was inactive.

With `COc1ccccc1[N+](=O)[O-]`, the Potency result in assay [1], in assay [2], in [3], in assay [4], in assay [5] and in [6] was “inactive” each time. Also, the Potency entry in assay [7], in assay [8] and in [10] was “inactive” in each case. In addition, the outcome in [9] was inactive.

With `OCc1ccc(Cl)cc1Cl`, the Potency result in assay [1], in assay [2], in assay [3], in [4], in [5] and in assay [6] was “inactive” each time. Further, the Potency entry in [7], in [8] and in assay [10] was “inactive” each time. Besides, in assay [9], the compound was classed as inactive.

For `CO[Si](CCCNCCN)(OC)OC`, the Potency result in assay [1], in [2], in assay [3], in assay [4], in [5] and in assay [6] was “inactive” in each case. Besides, the Potency result in assay [7], in assay [8] and in assay [10] was “inactive” in each case. The compound was called inactive in [9].

For the compound `Nc1cccc(C(F)(F)F)c1`, the Potency result in [1], in assay [2], in [3], in [4], in [5] and in assay [6] was “inactive” each time. Further, the Potency result in assay [7], in assay [8] and in assay [10] was “inactive” throughout. For the same compound, the result in assay [9] was inactive.

For the compound `O=C1O[C@H]([C@H](O)CO)C(O)=C1O`, the Potency result in [1], in assay [2], in assay [3], in assay [4], in assay [5] and in assay [6] was “inactive” in each case. The Potency result in [7], in [8] and in assay [10] was “inactive” each time. Moreover, the result in assay [9] was inactive.

As for `CC(=O)OCc1ccc2c(c1)OCO2`, the Potency result in assay [1], in assay [2], in [3], in assay [4], in [5] and in assay [6] was “inactive” throughout. Moreover, the Potency result in assay [7], in assay [8] and in assay [10] was “inactive” throughout. The result in assay [9] was inactive.

`CCOC(=O)c1ccc(O)cc1`: the Potency result in assay [1], in [2], in assay [3], in [4], in assay [5] and in assay [6] was “inactive” throughout. The Potency result in [7], in assay [8] and in assay [10] was “inactive” in each case. Further, in assay [9], the compound was classed as inactive.

In the case of `CCCCC(=O)O`, the Potency result in [1], in assay [2], in assay [3], in assay [4], in assay [5] and in [6] was “inactive” in each case. The Potency entry in assay [7], in assay [8] and in [10] was “inactive” each time. The compound was classed as inactive in [9].

With `CC(C)(C)NC[C@H](O)COc1nsnc1N1CCOCC1`, the Potency entry in [1], in [2], in assay [3], in assay [4], in [5] and in [6] was “inactive” in each case. Besides, the Potency result in [7], in assay [8] and in assay [10] was “inactive” throughout. In addition, the outcome in assay [9] was inactive.

As to `C=CC(C)(C)C`, the Potency entry in [1], in assay [2], in assay [3], in assay [4], in assay [5] and in [6] was “inactive” throughout. For the same compound, the Potency entry in assay [7], in [8] and in [10] was “inactive” each time. Moreover, in assay [9], the compound was called inactive.

With `COc1c(Cl)ccc(Cl)c1C(=O)O`, the Potency entry in [1], in assay [2], in assay [3], in assay [4], in assay [5] and in assay [6] was “inactive” in each case. The Potency result in assay [7], in [8] and in [10] was “inactive” each time. In addition, the compound was called inactive in assay [9].

Turning to `CCN(CC)CCNC(=O)c1ccc(N)cc1`, the Potency entry in assay [3], in assay [4], in assay [5], in assay [6], in [7] and in assay [8] was “inactive” throughout. The Potency entry in [10] was “inactive”. Moreover, in assay [9], the call was inactive.

In the case of `Cc1cc(C)c(O)c(C)c1`, the Potency result in [1], in assay [2], in assay [3], in assay [4], in [5] and in assay [6] was “inactive” throughout. The Potency result in [7], in assay [8] and in assay [10] was “inactive” each time. Moreover, the call in assay [9] was inactive.

`OC[C@H]1O[C@@H](Oc2ccc(O)cc2)[C@H](O)[C@@H](O)[C@@H]1O`: the Potency result in [1], in [2], in assay [3], in [4], in assay [5] and in [6] was “inactive” throughout. In addition, the Potency entry in [7], in assay [8] and in assay [10] was “inactive” throughout. Moreover, the outcome in assay [9] was inactive.

`CC/C(C)=N/O`: the Potency result in assay [1], in [2], in assay [3], in assay [4], in assay [5] and in assay [6] was “inactive” in each case. Further, the Potency entry in assay [7], in [8] and in assay [10] was “inactive” throughout. In addition, the call in assay [9] was inactive.
